Measurements published in the supplement of paper PMC6992640.

The compounds below were run on WHIM30 (cells of a triple-negative basal-like breast cancer xenograft) (assay: cell viability of combination (% of vehicle); higher = less cytotoxic). Settings: 1 µM; 72 h; partner dose: 10 nM.
Procedure: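 PDX cells were treated for 72 h with each drug at 1 µM plus carfilzomib (10 nM; 100 nM for WHIM2). Luciferase viability is expressed as percent of vehicle.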

Row | Structure (SMILES) | cell viability of combination
1 | CN1CCN(CCCN2c3ccccc3Sc3ccc(C(F)(F)F)cc32)CC1.Cl.Cl [Trifluoperazine 2HCl] + CC(C)C[C@H](NC(=O)[C@H](CCc1ccccc1)NC(=O)CN1CCOCC1)C(=O)N[C@@H](Cc1ccccc1)C(=O)N[C@@H](CC(C)C)C(=O)[C@@]1(C)CO1 [Carfilzomib] | 16.7
2 | COc1cc2nccc(Oc3ccc(NC(=O)C4(C(=O)Nc5ccc(F)cc5)CC4)cc3)c2cc1OC.O=C(O)CC(O)C(=O)O [Cabozantinib malate (XL184)] + CC(C)C[C@H](NC(=O)[C@H](CCc1ccccc1)NC(=O)CN1CCOCC1)C(=O)N[C@@H](Cc1ccccc1)C(=O)N[C@@H](CC(C)C)C(=O)[C@@]1(C)CO1 [Carfilzomib] | 16.1
3 | Cc1cn(-c2cc(NC(=O)c3ccc(C)c(Nc4nccc(-c5cccnc5)n4)c3)cc(C(F)(F)F)c2)cn1 [Nilotinib(AMN-107)] + CC(C)C[C@H](NC(=O)[C@H](CCc1ccccc1)NC(=O)CN1CCOCC1)C(=O)N[C@@H](Cc1ccccc1)C(=O)N[C@@H](CC(C)C)C(=O)[C@@]1(C)CO1 [Carfilzomib] | 22.2
4 | Oc1c(Cl)cc(Cl)c2cccnc12 [Chloroxine] + CC(C)C[C@H](NC(=O)[C@H](CCc1ccccc1)NC(=O)CN1CCOCC1)C(=O)N[C@@H](Cc1ccccc1)C(=O)N[C@@H](CC(C)C)C(=O)[C@@]1(C)CO1 [Carfilzomib] | 19
5 | CC(NCCCc1cccc(C(F)(F)F)c1)c1cccc2ccccc12 (stereo not given) [Cinacalcet] + CC(C)C[C@H](NC(=O)[C@H](CCc1ccccc1)NC(=O)CN1CCOCC1)C(=O)N[C@@H](Cc1ccccc1)C(=O)N[C@@H](CC(C)C)C(=O)[C@@]1(C)CO1 [Carfilzomib] | 19.5
6 | CC1=C(C(=O)OC(C)C)C(c2cccc([N+](=O)[O-])c2)C(C(=O)OC2CN(C(c3ccccc3)c3ccccc3)C2)=C(N)N1 (stereo not given) [Azelnidipine] + CC(C)C[C@H](NC(=O)[C@H](CCc1ccccc1)NC(=O)CN1CCOCC1)C(=O)N[C@@H](Cc1ccccc1)C(=O)N[C@@H](CC(C)C)C(=O)[C@@]1(C)CO1 [Carfilzomib] | 14.5
7 | CC(C)(C)c1ccc(C(O)CCCN2CCC(C(O)(c3ccccc3)c3ccccc3)CC2)cc1 (stereo not given) [Terfenadine] + CC(C)C[C@H](NC(=O)[C@H](CCc1ccccc1)NC(=O)CN1CCOCC1)C(=O)N[C@@H](Cc1ccccc1)C(=O)N[C@@H](CC(C)C)C(=O)[C@@]1(C)CO1 [Carfilzomib] | 15.5
8 | CCCCCCCCOc1ccccc1C(=O)Nc1ccc(C(=O)OCC[N+](C)(CC)CC)cc1.[Br-] [Otilonium Bromide] + CC(C)C[C@H](NC(=O)[C@H](CCc1ccccc1)NC(=O)CN1CCOCC1)C(=O)N[C@@H](Cc1ccccc1)C(=O)N[C@@H](CC(C)C)C(=O)[C@@]1(C)CO1 [Carfilzomib] | 17.7
9 | CC(=O)C1(O)Cc2c(O)c3c(c(O)c2C(OC2CC(N)C(O)C(C)O2)C1)C(=O)c1ccccc1C3=O.Cl (stereo not given) [Idarubicin HCl] + CC(C)C[C@H](NC(=O)[C@H](CCc1ccccc1)NC(=O)CN1CCOCC1)C(=O)N[C@@H](Cc1ccccc1)C(=O)N[C@@H](CC(C)C)C(=O)[C@@]1(C)CO1 [Carfilzomib] | 5.43
10 | CC1(COc2ccc3c(c2)ncn3-c2ccc3cccc(N4CCC(N)CC4)c3n2)COC1 + CC(C)C[C@H](NC(=O)[C@H](CCc1ccccc1)NC(=O)CN1CCOCC1)C(=O)N[C@@H](Cc1ccccc1)C(=O)N[C@@H](CC(C)C)C(=O)[C@@]1(C)CO1 [Carfilzomib] | 64.3
11 | CC(C)(C)c1ccc(C(=O)CCCN2CCC(OC(c3ccccc3)c3ccccc3)CC2)cc1 [Ebastine] + CC(C)C[C@H](NC(=O)[C@H](CCc1ccccc1)NC(=O)CN1CCOCC1)C(=O)N[C@@H](Cc1ccccc1)C(=O)N[C@@H](CC(C)C)C(=O)[C@@]1(C)CO1 [Carfilzomib] | 15.8
12 | CC1(C)CCC(c2ccc(Cl)cc2)=C(CN2CCN(c3ccc(C(=O)NS(=O)(=O)c4ccc(NC(CCN5CCOCC5)CSc5ccccc5)c(S(=O)(=O)C(F)(F)F)c4)cc3)CC2)C1 (stereo not given) [ABT-263 (Navitoclax)] + CC(C)C[C@H](NC(=O)[C@H](CCc1ccccc1)NC(=O)CN1CCOCC1)C(=O)N[C@@H](Cc1ccccc1)C(=O)N[C@@H](CC(C)C)C(=O)[C@@]1(C)CO1 [Carfilzomib] | 13.3
13 | CCc1cnn2c(NCc3ccc[n+]([O-])c3)cc(N3CCCCC3CCO)nc12 (stereo not given) + CC(C)C[C@H](NC(=O)[C@H](CCc1ccccc1)NC(=O)CN1CCOCC1)C(=O)N[C@@H](Cc1ccccc1)C(=O)N[C@@H](CC(C)C)C(=O)[C@@]1(C)CO1 [Carfilzomib] | 7.14
14 | COCCOC(=O)C1=C(C)NC(C)=C(C(=O)OCC=Cc2ccccc2)C1c1cccc([N+](=O)[O-])c1 (stereo not given) [Cilnidipine] + CC(C)C[C@H](NC(=O)[C@H](CCc1ccccc1)NC(=O)CN1CCOCC1)C(=O)N[C@@H](Cc1ccccc1)C(=O)N[C@@H](CC(C)C)C(=O)[C@@]1(C)CO1 [Carfilzomib] | 19.2
15 | CC(O)C(=O)O.CCOc1ccc2nc3cc(N)ccc3c(N)c2c1.O [Ethacridine lactate monohydrate] + CC(C)C[C@H](NC(=O)[C@H](CCc1ccccc1)NC(=O)CN1CCOCC1)C(=O)N[C@@H](Cc1ccccc1)C(=O)N[C@@H](CC(C)C)C(=O)[C@@]1(C)CO1 [Carfilzomib] | 15.2
16 | COC(=O)C12CCC(C)(C)CC1C1C(=O)C=C3C4(C)C=C(C#N)C(=O)C(C)(C)C4CCC3(C)C1(C)CC2 (stereo not given) [Bardoxolone methyl] + CC(C)C[C@H](NC(=O)[C@H](CCc1ccccc1)NC(=O)CN1CCOCC1)C(=O)N[C@@H](Cc1ccccc1)C(=O)N[C@@H](CC(C)C)C(=O)[C@@]1(C)CO1 [Carfilzomib] | 14.3
17 | CNC(=O)c1cc(Oc2ccc(NC(=O)Nc3ccc(Cl)c(C(F)(F)F)c3)cc2)ccn1 [Sorafenib] + CC(C)C[C@H](NC(=O)[C@H](CCc1ccccc1)NC(=O)CN1CCOCC1)C(=O)N[C@@H](Cc1ccccc1)C(=O)N[C@@H](CC(C)C)C(=O)[C@@]1(C)CO1 [Carfilzomib] | 18
18 | CCc1oc2ccccc2c1C(=O)c1cc(Br)c(O)c(Br)c1 [Benzbromarone] + CC(C)C[C@H](NC(=O)[C@H](CCc1ccccc1)NC(=O)CN1CCOCC1)C(=O)N[C@@H](Cc1ccccc1)C(=O)N[C@@H](CC(C)C)C(=O)[C@@]1(C)CO1 [Carfilzomib] | 20.1
19 | Clc1ccc(C(Cn2ccnc2)OCc2ccsc2Cl)c(Cl)c1 (stereo not given) [Tioconazole] + CC(C)C[C@H](NC(=O)[C@H](CCc1ccccc1)NC(=O)CN1CCOCC1)C(=O)N[C@@H](Cc1ccccc1)C(=O)N[C@@H](CC(C)C)C(=O)[C@@]1(C)CO1 [Carfilzomib] | 16.9
20 | Cn1cnc2c(F)c(Nc3ccc(Br)cc3F)c(C(=O)NOCCO)cc21 + CC(C)C[C@H](NC(=O)[C@H](CCc1ccccc1)NC(=O)CN1CCOCC1)C(=O)N[C@@H](Cc1ccccc1)C(=O)N[C@@H](CC(C)C)C(=O)[C@@]1(C)CO1 [Carfilzomib] | 36.1
